Experimental findings from ChEMBL document CHEMBL1201862, “PubChem BioAssay data set” (2004) are described below.

Values joined by “and” are separate entries in the source; they are usually repeats but may differ in a detail not shown here. Equal values may be shown once. Hit rate of the full screen: of about 400,000 compounds, about 2,100 (0.53%) were called active. Inconclusive results (about 14%) are left out. The sample holds actives, similar compounds and a random draw of the others, so the mix is not that of the screen. How the calls were made is not given here.

Sequence of Ataxin-2 (Homo sapiens) (Q99700 whole entry): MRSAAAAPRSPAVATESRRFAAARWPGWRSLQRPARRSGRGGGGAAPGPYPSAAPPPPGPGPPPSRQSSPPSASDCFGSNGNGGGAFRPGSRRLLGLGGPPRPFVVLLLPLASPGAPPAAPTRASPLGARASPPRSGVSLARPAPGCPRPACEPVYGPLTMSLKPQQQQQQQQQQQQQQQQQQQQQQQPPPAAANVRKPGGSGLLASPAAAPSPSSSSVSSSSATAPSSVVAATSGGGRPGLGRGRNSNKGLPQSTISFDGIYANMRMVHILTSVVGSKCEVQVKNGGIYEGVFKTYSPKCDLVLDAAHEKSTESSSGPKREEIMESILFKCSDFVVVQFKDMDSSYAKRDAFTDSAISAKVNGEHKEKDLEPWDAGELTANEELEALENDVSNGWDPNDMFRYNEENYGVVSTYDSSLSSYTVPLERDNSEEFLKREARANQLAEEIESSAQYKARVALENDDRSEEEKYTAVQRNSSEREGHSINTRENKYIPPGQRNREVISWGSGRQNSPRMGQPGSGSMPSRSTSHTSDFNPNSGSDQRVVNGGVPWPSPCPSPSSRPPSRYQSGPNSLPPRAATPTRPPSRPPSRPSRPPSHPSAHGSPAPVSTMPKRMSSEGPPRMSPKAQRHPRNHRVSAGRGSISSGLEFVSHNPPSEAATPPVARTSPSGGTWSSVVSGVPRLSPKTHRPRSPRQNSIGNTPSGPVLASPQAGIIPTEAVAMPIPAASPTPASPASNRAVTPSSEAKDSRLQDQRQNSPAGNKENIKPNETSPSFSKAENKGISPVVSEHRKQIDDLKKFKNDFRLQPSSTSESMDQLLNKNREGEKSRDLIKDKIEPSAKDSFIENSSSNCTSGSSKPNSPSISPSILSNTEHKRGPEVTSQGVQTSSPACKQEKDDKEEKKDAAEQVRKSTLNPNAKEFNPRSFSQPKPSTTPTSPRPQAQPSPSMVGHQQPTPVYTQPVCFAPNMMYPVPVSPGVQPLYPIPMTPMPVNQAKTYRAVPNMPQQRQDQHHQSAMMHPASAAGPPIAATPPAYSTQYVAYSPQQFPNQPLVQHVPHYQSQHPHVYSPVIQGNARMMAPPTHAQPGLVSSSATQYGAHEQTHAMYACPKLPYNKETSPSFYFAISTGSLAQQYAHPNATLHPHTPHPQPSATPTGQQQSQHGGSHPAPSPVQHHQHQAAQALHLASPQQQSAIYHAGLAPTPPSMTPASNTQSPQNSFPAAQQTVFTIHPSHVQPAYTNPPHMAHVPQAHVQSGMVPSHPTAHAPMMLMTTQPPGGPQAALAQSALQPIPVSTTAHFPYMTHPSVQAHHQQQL

The assay concerns the target Ataxin-2 (Homo sapiens) (UniProt Q99700). Briefly: qHTS for Inhibitors of ATXN expression. The assay is classed as functional. A general note: qHTS replaces the single test concentration by a dilution series.
With `Nc1c(C(=O)N2CCCC2)sc2nc3c(cc12)CCCCCC3`, the Potency entry is “inactive”. With `Cc1cc(NCCCCO)n2c(nc3ccccc32)c1C#N` the entry was “inactive”; with `CCOC(=O)c1ccc(N2CCOCC2)c(NC(=O)c2ccc3c(c2)OCO3)c1`, “inactive”.

For `Cc1cccc(NC(=S)N/N=C/c2ccc([N+](=O)[O-])s2)c1`, the Potency was 31.6 µM (active). On to `Cc1cc(-c2nc3cccnc3s2)ccc1NS(=O)(=O)c1ccc2c(c1)OCCO2`, for which the Potency result was “inactive”. With `Cc1ccc(N(CCC#N)C(=O)CCl)cc1C` the figure was 35.5 µM (active); with `COc1ccc2ccc3cccc[n+]3c2c1`, “inactive”; with `CCCOc1ccc(N2CC(C(=O)NCCc3ccc(OC)c(OC)c3)CC2=O)cc1` (stereo not given), “inactive”. On to `N#CC(Sc1ccccn1)c1ccc(Cl)cc1` (stereo not given), for which the Potency result was “inactive”. With `CCOC(=O)c1[nH]c2ccc(Cl)cc2c1NC(=O)/C=C/c1ccc2c(c1)OCO2` the figure was 44.7 µM (active); with `N=C(N)NS(=O)(=O)c1ccc(NC(=S)NC(=O)Cc2ccc(Cl)cc2)cc1`, “inactive”.

Turning to `N#Cc1c(N)n(CCc2ccc(F)cc2)c2nc3ccccc3nc12`, the Potency entry was “inactive”. Take `Cc1ccc(C(=O)c2c(C)oc3c2C(=O)C(=O)c2ccccc2-3)cc1`: the Potency is 39.8 µM (active). With `CC(C)N1CCc2c(sc(NC(=O)c3cc(-c4cccs4)nc4ccccc34)c2C(N)=O)C1` the figure was 33.6 µM (active); with `C/C(=N/OC(=O)C1CC1)c1cc(-c2ccc(Cl)cc2)no1`, “inactive”. The value for `CC(=O)NC1=NC(=O)/C(=C/c2cc(C)n(-c3cccc(C(=O)O)c3)c2C)S1` was “inactive”.

With `O=[N+]([O-])c1ccc(Cl)cc1N/N=C/c1ccncc1`, the Potency entry is “inactive”. The value for `CCOC(=O)C1CCN(Cc2ccc3ccccc3c2)CC1` was “inactive”; that for `COc1ccc(CNc2nc3ccccc3n2C)c(OC)c1` was “inactive”; that for `CCc1nnc(NS(=O)(=O)c2ccc(NC(=O)c3cccc(Cl)c3)cc2)s1` was “inactive”. With `N#CC1=C(c2ccccc2)/C(=C/c2ccccc2)OC1=O` the figure was 22.4 µM (active); with `Cc1ccc(C(=O)Nc2nc(C(N)Cc3ccc(C(F)(F)F)cc3)cs2)cc1` (stereo not given), 39.8 µM (active); with `Cc1ccc(S(=O)(=O)Nc2ccccc2/C=N/c2nc3ccccc3n2C)cc1`, “inactive”. With `COc1ccc(O)c(/C=N/NC(=O)CCC(=O)Nc2ccc(F)cc2)c1` the entry was “inactive”; with `COCCCNc1nc2c(-c3cccc(C)c3)nnn2c2ccccc12`, “inactive”. Turning to `COc1cc(C2CC(c3cccnc3)=NN2c2ccc(F)cc2)cc(OC)c1OC` (stereo not given), the Potency result was “inactive”.

As to `Cc1cc(=O)oc2cc(NS(=O)(=O)c3ccc(F)cc3)ccc12`, the Potency entry was “inactive”.

In the case of `Cc1nnc(Sc2cc(NCCO)c([N+](=O)[O-])c3nonc23)s1`, the Potency was 28.2 µM (active). The value for `O=C(c1cc([N+](=O)[O-])cc([N+](=O)[O-])c1)N1CCN(Cc2ccc3c(c2)OCO3)CC1` was “inactive”; that for `CCN(CC)c1ccc(/C=N\NC(=O)c2cccc3cc[nH]c23)cc1` was “inactive”; that for `O=C(c1ccccc1)C1Oc2ccccc2C2CC(c3cccs3)=NN12` (stereo not given) was “inactive”. The value for `Cc1ccc(S(=O)(=O)N(Cc2ccccc2)c2ccccc2C(=O)N2CCCCC2)cc1` was 31.6 µM (active); that for `COc1ccc(OC)c(NC(=O)CCN2CCN(C/C=C/c3ccccc3)CC2)c1` was “inactive”; that for `Cc1ccc(S(=O)(=O)NNc2c3ccccc3nc3ccc(Cl)cc23)cc1` was “inactive”. The value for `CCN1CCCC1CNC(=O)c1ccc2c(c1)NC(=O)/C(=C\c1ccc(OC)c(OC)c1)S2` (stereo not given) was 31.6 µM (active).

With `Cc1ccccc1NS(=O)(=O)c1nnc(NC(=O)c2ccccc2C)s1`, the Potency result is “inactive”. On to `O=C(/C=C/c1cccc(Cl)c1)OCC(=O)c1ccc[nH]1`, for which the Potency result was “inactive”. With `CC1=CC(=O)C=C(C)C1=NOC(=O)/C=C\c1ccccc1` the entry was “inactive”.

Regarding `COc1ccc(/C=C/C(=O)NCC(=O)N/N=C/c2cccnc2)cc1`, the Potency entry is “inactive”. On to `O=C(NCCCN1CCCCC1)c1[nH]c2ccccc2c1Sc1ccc(Cl)cc1`, for which the Potency is 39.8 µM (active). With `COc1ccc(Nc2ncc(F)c(N3CCOCC3)n2)cc1` the entry was “inactive”; with `S=C(Nc1ccc(Cl)c(Cl)c1)NC1CCN(Cc2ccccc2)CC1`, 28.2 µM (active); with `CCC(C(=O)NCCc1ccccc1)c1ccccc1` (stereo not given), “inactive”.

For `NC(Cc1ccc(C(F)(F)F)cc1)c1csc(NC(=O)Nc2ccccc2Cc2ccccc2)n1` (stereo not given), the Potency is 35.5 µM (active).

For `C=CS(=O)(=O)c1c2cc(OC)ccc2nc2ccc(OC)cc12`, the Potency entry is “inactive”. Take `Oc1ccc(NCc2ccccc2OCc2ccccc2)cc1`: the Potency was 39.8 µM (active). As to `CCO/C=C1/C(=O)N(c2ccccc2OC)C(=O)c2ccccc21`, the Potency entry is “inactive”. As to `COc1ccc(Cc2noc(CN(C)CCN3CCc4ccccc4C3)n2)cc1OC`, the Potency result was “inactive”.

In the case of `Cc1ccc(-c2ccc(/C=C3\SC(N4CCOCC4)=NC3=O)o2)cc1`, the Potency entry was “inactive”. With `Oc1ccccc1C1=NN(c2ccccc2)C(c2ccccc2)C1` (stereo not given) the entry was “inactive”; with `CC(C)Oc1ccc(C(=O)/C=C2/C(=O)Nc3ccccc32)cc1`, 39.8 µM (active); with `C=CCOc1c(Br)cc(CNCCCN2CCOCC2)cc1OC`, “inactive”. The value for `O=C(COc1ccc(F)cc1Cl)NC1CCCCCC1` was “inactive”; that for `N#C/C(=C\c1c(N2CCOCC2)nc2ccccn2c1=O)C(=O)NC1CCS(=O)(=O)C1` (stereo not given) was “inactive”. The value for `COc1ccc(CNCCC2(C(C)C)CCOC(C)(C)C2)cc1` (stereo not given) was “inactive”; that for `CCCCN(C)C1=CC2=CC(=C(C#N)C#N)CCC2CC1` (stereo not given) was “inactive”. Take `Oc1c(Cl)cc(Cl)cc1C1=NNC(c2ccc(Cl)cc2)C1` (stereo not given): the Potency entry was “inactive”. The value for `CSc1nn(Cc2ccc(Br)cc2)c(N(C(C)=O)C(C)=O)c1S(=O)(=O)c1ccccc1` was 28.2 µM (active). `O=C1NCCCC1C(=O)N/N=C/c1ccc(Cl)cc1` (stereo not given): the Potency entry is “inactive”. With `Cc1ccc2nc(N3CCN(CCO)CC3)nc(-c3ccccc3)c2c1` the entry was “inactive”; with `CNc1ccc(Br)cc(C(=O)/C=C/c2cccc(OC)c2)c1=O`, 28.2 µM (active). With `CC(=O)Nc1ccc2nc3ccccc3nc2c1` the entry was “inactive”. With `Cc1ccccc1N(C(=O)c1snc(C(N)=O)c1N)C(C(=O)NCC1CCCO1)c1ccc(F)cc1` (stereo not given) the entry was “inactive”; with `c1ccc(N2CC3COc4ccccc4C3=N2)cc1` (stereo not given), “inactive”.

Turning to `O=C(O)c1cccc(-n2cccc2/C=C2/NC(=O)N(c3ccc(Cl)cc3)C2=O)c1`, the Potency result is “inactive”.

For `CCOC(=O)[C@]12CCCC=C1N(Cc1ccc(Cl)cc1Cl)C(=O)[C@H](CC(=O)NCc1ccc(OC)c(OC)c1)C2`, the Potency is 39.8 µM (active). The value for `Cc1c2ccccc2nc2c(F)c(NC(C)C)c(F)c(F)c12` was “inactive”; that for `Fc1ccc(C2CC(c3cccs3)=NN2c2ccccc2)cc1` (stereo not given) was “inactive”; that for `COC(=O)CC1C(=O)NCCN1C(=O)CSc1nc2ccccc2c(=O)n1CC(C)C` (stereo not given) was “inactive”.

On to `OC(c1ccccc1)(c1ccccc1)C1CCN(CCCOc2cccc(OC(F)(F)F)c2)CC1`, for which the Potency was 35.5 µM (active). The value for `COc1ccc(-c2cc(=O)oc3cc(OC(=O)C4CCCCC4)c(Cl)cc23)cc1` was “inactive”; that for `CCOC(=O)c1ccc(NC(=O)COc2ccccc2CNCCc2ccccc2)cc1` was 29.9 µM (active).

For the molecule `O=C(NCCOc1ccccc1)c1ccccc1Cl`, the Potency result was “inactive”.

For the molecule `Cc1ccc(CNC(=O)c2sc3nc(-c4ccc(F)cc4)ccc3c2N)cc1`, the Potency result was “inactive”. The value for `COc1cccc2sc(N(CCCN(C)C)C(=O)CCS(=O)(=O)c3ccccc3)nc12` was 20 µM (active); that for `COc1cccc(C(c2nnnn2C2CCCC2)N2CCN(C/C=C/c3ccccc3)CC2)c1OC` (stereo not given) was 17.8 µM (active); that for `CCOC(=O)c1sc(-c2cccc(C(F)(F)F)c2)nc1O` was “inactive”. Consider `O=C(Nc1cccc2c1C(=O)NC2=O)c1ccccc1[N+](=O)[O-]`, for which the Potency entry is “inactive”. With `CN1CCN(C2Cc3ccccc3Sc3ccc(Cl)cc32)CC1` (stereo not given) the figure was 22.4 µM (active) and 28.2 µM (active); with `O=C(CSc1nnc(O)n1CCc1ccccc1)NC1CCCC1`, “inactive”; with `Cc1ccc(Sc2ncccc2C(=O)N(C)Cc2cccs2)c(C)c1`, “inactive”. For the molecule `CC(C)=CCN1CCN(Cc2cccc3nonc23)CC1CCO` (stereo not given), the Potency result is “inactive”. The value for `CCn1cnc2sc(C(=O)Oc3ccc(Br)cc3)c(C)c2c1=O` was “inactive”. With `O=C(c1cnn(-c2ccccc2)c1)c1cc(F)ccc1O` the entry was “inactive”; with `CCOC(=O)c1cc2c(=Cc3ccc(N(C)C)cc3)c3ccccc3n2[n+]1C`, 13.4 µM (active). With `Cc1ccc(C(=O)N2CCN(Cc3ccc4c(c3)OCO4)CC2)cc1S(=O)(=O)N1CCOCC1` the entry was “inactive”; with `Cc1c(O)ccc2c(CN3CCN(Cc4ccccc4)CC3)cc(=O)oc12`, “inactive”.

With `O=C(C1CCCO1)N(c1ccc(F)cc1)C1C=CS(=O)(=O)C1` (stereo not given), the Potency entry is “inactive”. Consider `Clc1ccc(C2=Nn3c(nnc3-c3cc(-c4ccccc4)[nH]n3)SC2)cc1`, for which the Potency was 35.5 µM (active).

Turning to `Cc1csc(N=C(S)Nc2cccc(Cl)c2)n1`, the Potency is 25.1 µM (active).

On to `CCOC(=O)c1cc2c(=O)n3ccccc3nc2n(C(C)C)/c1=N\C(=O)c1c(-c2c(F)cccc2Cl)noc1C`, for which the Potency entry is “inactive”.

Take `CC(C)c1ccccc1NC(=O)Nc1nc(C(N)Cc2ccc(C(F)(F)F)cc2)cs1` (stereo not given): the Potency was 35.5 µM (active). With `O=C(OCc1ccccc1)N1CCc2ccccc21` the entry was “inactive”; with `Cc1ccc(-n2nc(C)c(NC(=O)CCl)c2C)cc1C`, 35.5 µM (active); with `CC(=O)Oc1ccc2c(c1)Oc1cc(OC(C)=O)ccc1C21OC(=O)c2ccccc21`, “inactive”. The value for `Oc1nc2cc3ccccc3cc2nc1C(F)(F)F` was “inactive”; that for `Cc1ccccc1CS(=O)(=O)Cc1ccc(C(=O)NCCCN2CC(C)CC(C)C2)o1` (stereo not given) was 8.91 µM (active). For the molecule `CC(C)OC(=O)c1cc(NC(=S)Nc2ccc([N+](=O)[O-])cc2)cc(C(=O)OC(C)C)c1`, the Potency was 44.7 µM (active). With `COc1ccc(C(=O)/C=C/c2ccc(N(C)C)cc2)c(OC)c1` the entry was “inactive”; with `CCOc1ccc(C(=O)COC(=O)Cn2cnc3c2c(=O)n(C)c(=O)n3C)cc1`, “inactive”.
